Sampled rows, rich in hits. Any-hit rate of the full collection: about 7.3%.
HCMV inh: qHTS Assay for inhibitors of the human cytomegalovirus (HCMV); HFF cells, HCMV-luciferase reporter, 72 h; stronger effect = lower value; activity change, negative = inhibition, % at 57.5 µM; hit rate 4.5% among 410,000; in the data active = activity change below about -60%; inconclusive = no clear call, values can overlap the other calls; inactive = above about -39%
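Steps: HFFs plated, 16 h 37C; compounds added; HCMV-luciferase added to MOI 1 PFU/cell; 72 h 37C; OneGlo reagent, 5 min room temperature; luminescence read, normalized to controls.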
Vaccinia mCherry: qHTS for Stage-Specific Inhibitors of Vaccinia Orthopoxvirus: mCherry Reporter Primary qHTS | Vaccinia virus mCherry reporter infection, fluorescence | Potency, µM (series often up to 36.5 µM), for the others: at the top dose activity change, negative = inhibition, most hits filed as inhibitors | hit rate 0.63% among 310,000; calls by dose curve; tested in A549 cells; also: potency is read from the fitted curve at half-maximal effect; nearly all actives have a fitted effect of over 35% in size
HCV inhibitor: qHTS Assay for Inhibitors of Hepatitis C Virus (HCV) | Potency, µM (top dose mostly 41.8 µM), for inactives: top-dose activity change, negative = inhibition, actives largely listed as inhibitors | AID 651820, 2012 | Huh7.5.1 HCVcc-Cre infection, luciferase reporter, 44 h | hit rate 3.4% among 340,000; active = well fitted inhibition curve with a large enough effect; inconclusive = small, poorly fitted or top-dose-only effect, or another doubt; inactive = no such curve, though single readings can be large or run the other way; also: potency is read from the fitted curve at half-maximal effect
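Antiviral activity was scored by luciferase reporter output from cells infected with HCVcc-Cre (~0.5 moi) in presence of compound, 44 h infection period, cells seeded 1,000/well 4 h prior.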
FMDV inh: High Throughput Screening for Foot and Mouth Disease Virus Antivirals; FMDV antiviral cell-based qHTS; Potency, µM (highest dose often 57.9 µM), for the others: top-dose activity change, negative = inhibition, usual class: inhibitors; hit rate 1.2% among 410,000; AID 1159524, 2015; calls by dose curve; tested in HEK293T cells; also: read-out not given here; potency is read from the fitted curve at half-maximal effect; nearly all actives have a fitted effect of over 45% in size
Vaccinia Venus: qHTS for Stage-Specific Inhibitors of Vaccinia Orthopoxvirus: Venus Reporter Primary qHTS; AID 720580, 2013; hit rate 0.46% among 330,000; Vaccinia virus Venus reporter expression, fluorescence; Potency, µM (titrated, usually from 36.5 µM), for the others: at the highest dose activity change, negative = inhibition, actives largely listed as inhibitors; calls by dose curve; tested in A549 cells; also: potency is read from the fitted curve at half-maximal effect; nearly all actives have a fitted effect of over 30% in size
Starred values were filed as active, the others as inactive; i = inactive; ? = inconclusive; nt = no result shown; + = active, no number; [ ] = remark or other dose. % is scaled to controls: 0 for no effect and ±100 for the full control effect.

SMILES	HCMV inh	Vaccinia mCherry	HCV inhibitor	FMDV inh	Vaccinia Venus
O=C(NCc1cccs1)c1nc2c(nnn2Cc2ccccc2Cl)c(=O)[nH]1	-102.3*	?	5.01µM*	?	7.08µM*
Nc1nc2c(ncn2[C@H]2C[C@H](O)[C@@H](CO)O2)c(=O)[nH]1	?	?	-7.5%	-18.3%	?
CC(=O)Nc1ccc(S(=O)(=O)N2CCc3c(Cl)cccc3C2)cc1	-66.6*	-44.3%	?	-2.9%	-26.2%
CC1=C(c2ccc(C)c(C)c2)S(=O)(=O)N(Cc2ccc(C(=O)Nc3cc(F)ccc3F)cc2)C1=O	1.7	-17.2%	nt	-28.9%	-20.0%
C=CCC[C@@H](Cc1ccc(F)cc1)C(=O)OC[C@@H](C)NC(=O)[C@@H](CC=C)CC(=O)N[C@H](CO)Cc1ccccc1	-15.8	?	?	39.8µM*	?
O=C(Nc1ccc(Br)cc1)c1ccccc1Br	36.3	nt	-16.6%	40.1%	nt
CN=c1scc(C)n1/N=C/c1ccc2c(c1)OCO2	17.9	nt	?	-63.6%	-20.8%
COc1cc(NCCCCC(C)N)c2nccc(C)c2c1 (stereo not drawn)	-70.6*	?	nt	-24.0%	?
CCc1ccc2[nH]c3nc(SCC(=O)NNC(=O)c4ccc(C(C)(C)C)cc4)nnc3c2c1	-105.9*	nt	?	-4.3%	nt
Cc1cc(Nc2ccccc2C)nc(-n2nc(C)cc2C)n1	-68.6*	-6.3%[7.34 µM]	nt	-16.9%	-6.3%[7.34 µM]
COc1ccc(CC2S/C(=N/N=C/c3ccccc3O)NC2=O)cc1 (stereo not drawn)	?	?	?	-8.5%	0.3%
O=C(NC1CCCCC1)C(c1ccccc1F)N(C(=O)c1csnn1)C1CCCC1 (stereo not drawn)	-60.2*	-24.3%	4.3%	-3.0%	1.5%
COc1cc(NC(=O)C2CCN(S(=O)(=O)c3cccc4nonc34)CC2)cc(OC)c1	22.1	nt	12.5%	?	-16.0%
COc1ccc(NC(=O)N2CC[C@@]3(CCCN(C(=O)c4cccc(F)c4)C3)C2)cc1	nt	nt	nt	3.5%	nt
FC(F)(F)c1cccc(Cc2noc(CN3CCC(c4ccncc4)CC3)n2)c1	-80.2*	-7.9%	?	-4.2%	-14.3%
CCC(CNc1cc(OC)cc2cccnc12)NC1CCCCC1 (stereo not drawn)	-23.3	nt	-21.1%	-18.7%	nt
COc1ccc(/C(O)=C2/C(=O)C(=O)N(CCN(C)C)C2c2ccc(OC)c(OC)c2)c(C)c1 (stereo not drawn)	-71.1*	-23.6%	-0.8%	-14.0%	-19.2%
Cc1cc(Nc2cccc([N+](=O)[O-])c2)n2c(nc3ccccc32)c1C#N	-100.3*	?	6.31µM*	?	?
CC(C)(C)c1ccc(C(=O)OCC(=O)Nc2sc3c(c2C#N)CCC3)cc1	-21.1	-20.0%	1.9%	-8.2%	-11.5%
Cc1ccc(-c2csc(NC(=O)COC(=O)c3cccc(S(=O)(=O)N4CCOCC4)c3)n2)cc1	104.3	nt	-7.2%	-6.2%	nt
O=C(c1ccc(COc2ccc(F)cc2)o1)n1cccn1	-103.8*	i	19.2%	7.1%	-11.0%
Cc1cc(C)cc(N2C(=O)NC(=O)/C(=C\c3cc(C)n(C)c3C)C2=O)c1	60.9	-3.8%	-0.9%	-18.3%	-1.0%
CN(CCOc1ccc(Cl)cc1)C(=O)c1cccc(S(=O)(=O)N2CCN(Cc3ccccc3)CC2)c1	?	nt	2.51µM*	10µM*	nt
CC1CCCN(S(=O)(=O)CCNC(=O)c2ccccc2)C1 (stereo not drawn)	-32.6	-11.7%	21.9%	-5.8%	-4.1%
CCCOc1ccc(C(=O)Nc2ccc(S(=O)(=O)NC3=NCCCCC3)cc2)cc1	-61.7*	8.91µM*	?	-26.1%	?
SMILES	HCMV inh	Vaccinia mCherry	HCV inhibitor	FMDV inh	Vaccinia Venus
COc1ccc(NCc2cc3cc4c(cc3n(CC(=O)Nc3cc(C)ccc3C)c2=O)OCCO4)cc1	-73.2*	?	nt	-21.1%	-26.3%
CCNc1ncc2nc(-c3ccc(Cl)cc3)c(=O)n(-c3ccc(OC)cc3)c2n1	nt	nt	nt	-5.0%	nt
CCc1ccccc1NC(=O)NNS(=O)(=O)c1cc(C)ccc1C	-1.4	-25.8%	3.8%	45.2%	-13.9%
Cc1noc(C)c1S(=O)(=O)N1CCC(C(=O)NCCC2=CCCCC2)CC1	-102.2*	-4.7%	?	-0.2%	-8.8%
CCCC(=O)Nc1sc2c(c1C#N)CC(C)(C)NC2(C)C	-17.8	nt	-5.0%	-16.8%	-5.2%
Cc1c(C(=O)Nc2cccc(C(F)(F)F)c2)sc2nc3n(c(=O)c12)CCCC3	-16.1	-24.2%	nt	17.8µM*	-20.6%
O=C(CN1C(=O)/C(=C2\SC(=S)N(C3CCS(=O)(=O)C3)C2=O)c2ccccc21)Nc1ccc(F)cc1 (stereo not drawn)	?	-26.5%	11.1%	12.6µM*	-8.6%
CCN(CC)S(=O)(=O)c1cc(NC(=O)C(=O)c2c(-c3ccccc3)cc3ccccn23)ccc1C	-96.5*	nt	12.6µM*	-25.0%	nt
CCc1ccc(OCc2ccc(C(=O)NCc3ccccn3)o2)cc1	81.2	nt	0.7%	36.1%	-2.2%
COc1ccccc1C(=O)Nc1ccc2nc(SCC(=O)N(C)c3ccccc3)sc2c1	-65.2*	-28.1%	nt	?	?
CC(/C=N/n1c(-c2ccc(Cl)cc2)n[nH]c1=S)=C\c1ccco1	94.4	-3.8%	3.2%	0.0%	-13.1%
CC(=O)Nc1ccc(SC[C@H](Cc2ccccc2)N2CC[C@@H](N)CCC2=O)cc1	nt	-7.2%	nt	nt	-3.9%
COc1ccccc1NC(=O)c1sc2nc3c(cc2c1N)CN(Cc1ccccc1)CC3	0.0	-8.4%[7.34 µM]	nt	?	-6.8%[7.34 µM]
Cc1nc2c(c(C)nn2-c2ccccc2)c(C)c1CCC(=O)Nc1ccc(CN2CCCC2)cc1	-64.4*	-3.0%	?	-24.9%	-14.3%
CN(C)C(=O)CCc1ccc2c3c([nH]c2c1)[C@]1(CCc2ccccc2)[C@@H](C(=O)N2CCCCC2)C[C@H](CC(=O)NCCCn2ccnc2)C(=O)N1CC3	21.5	-8.7%	-8.8%[8.37 µM]	93.9%	0.3%
CCc1ccc(C(=O)CN2C(=O)NC3(CCCCCC3)C2=O)cc1	9.4	-28.6%	11.2µM*	47.3%	-7.2%
CC(=O)Nc1ccc(S(=O)(=O)N2CCN(S(=O)(=O)c3ccc(NC(C)=O)cc3)CC2)cc1	nt	i	-2.7%	-17.4%	-2.0%
CCCCN1CC(c2nc3ccccc3n2CCCCOc2ccccc2C)CC1=O (stereo not drawn)	-68.4*	-20.3%	nt	-25.2%	-20.7%
CC1(C)NC(=O)N(CC(=O)Nc2ccc(-n3cnnn3)cc2)C1=O	5.0	-22.1%	9.3%	-5.6%	12.6%
O=C(CCN1C(=O)/C(=C/c2ccccc2F)SC1=S)NCCc1ccc(O)cc1	-92.9*	nt	?	-10.1%	nt
COc1ccc(NC(=O)CSc2oc(-c3ccco3)nc2S(=O)(=O)c2ccc(Br)cc2)c(OC)c1	2.0	-9.1%	nt	-7.6%	-4.7%
Cc1cc2ccccc2nc1SCC(=O)N1CCCC1	-20.2	nt	1µM*	-1.9%	nt

Source: PubChem
